From PubChem BioAssay (Tox21)
Records with an inconclusive call do not appear. Values without a mark were called inactive. Active and inactive are the calls of the source. The call rests on the fitted dose curve; in most records, active means well fitted activation curve with a large enough effect in the signal ratio in the repeat runs (not every such curve was filed as active); inconclusive means weak or mixed curves; inactive means flat fitted curve, though single readings scatter; the % refers to the signal ratio.

assay: qHTS assay to identify small molecule agonists of the TGF-beta/Smad signaling pathway (AID 1346859); settings: SBE-bla HEK293T, TGF-beta/Smad beta-lactamase reporter, 5 h; series mostly up to 76.8 µM
From the text: U.S. Tox21 Program National Center for Advancing Translational Sciences [NCATS] NIH Chemical Genomics Center [NCGC] U.S. Environmental Protection Agency [EPA] National Institutes of Environmental Health Sciences [NIEHS] National Toxicology Program [NTP] U.S. Food and Drug Administration [FDA] Tox21 Assay Overview: Transforming growth factor beta (TGF-beta) superfamily consists of a large number of structurally related dimeric proteins that act as hormones or local mediators in regulating a wide range of biological functions. This superfamily includes TGF-betas themselves, the bone morphogenetic proteins (BMPs) and the activins. These ligands induce oligomerization of serine/threonine receptor kinases and phosphorylate the cytoplasmic signaling molecules of Smad protein family. CellSensor SBE-bla HEK 293T cell line (Life Technologies, Carlsbad, CA), responsive to TGF-beta was used to screen Tox21 10K compound library for identification of agonists/antagonists of the Smad signaling pathway. This cell line contains a beta-lactamase reporter gene under control of the Smad binding element (SBE) stably integrated into HEK 293T cells.
Tox21 Assay Protocol Summary: SBE-bla HEK 293T cells were dispensed at 4,000/well in 6 uL of assay medium into black wall/clear-bottom 1536-well plates using a Multidrop Combi (ThermoFisher Scientific, Waltham, MA) dispenser. After the assay plates were incubated at 37 C and 5% CO2 for an overnight, 23 nL of compounds dissolved in DMSO, positive controls or DMSO only was transferred to the assay plate by a Pintool station (Kalypsys, San Diego, CA). The assay plates were incubated at 37 C and 5% CO2 for 5 hr. One uL of LiveBLAzer B/G FRET substrate (Life Technologies) was added using a Flying Reagent Dispenser (Aurora Discovery, San Diego, CA) and the plates were incubated at room temperature for 2 hr. Fluorescence intensity (405 nm excitation, 460 nm and 530 nm emissions) was measured using an Envision plate reader (PerkinElmer, Shelton, CT).
On the % scale 0 is the no-effect control and ±100 the full control effect.

Compound	outcome	activation
O=[N+]([O-])c1nccn1CO[C@@H](CO)[C@H](O)CO	inactive	
C/C(=N\O)[C@@H](C)NCC(C)(C)CN[C@H](C)/C(C)=N/O	inactive	
c1ccc(CN(CC2=NCCN2)c2ccccc2)cc1	inactive	
NCCCN1CCN(CCCN)CC1	inactive	
O=C1CCCCC1C1CCCCC1 (stereo not given)	inactive	
CC(C)C1=CC2=CC[C@@H]3[C@](C)(CCC[C@@]3(C)C(=O)O)[C@H]2CC1	inactive	
CC(Oc1c(Cl)cccc1Cl)C1=NCCN1 (stereo not given)	inactive	
CCN(CC)CC1CCCCN1CC(=O)N1c2ccccc2C(=O)Nc2cccnc21 (stereo not given)	inactive	
ClC(Cl)Cl	inactive	
CCCCCCCCCC/C=C/C#N	inactive	
O=C(O)C(=O)Cc1c[nH]c2ccccc12	inactive	
ICCc1ccccc1	inactive	
C[C@@H]1CN(c2c(F)c(F)c3c(=O)c(C(=O)O)cn(C4CC4)c3c2F)C[C@H](C)N1		-1.32% [at 15.8 µM]
CCCCN1C[C@H](O)[C@@H](O)[C@H](O)[C@H]1CO	inactive	
CCOc1ccc(OCC)c(Cl)c1	inactive	
O=c1[nH]c(=O)n([C@H]2C[C@H](O)[C@@H](CO)O2)cc1C(F)(F)F	inactive	
CCOC(=O)C1CC(=O)C(=C(O)C2CC2)C(=O)C1 (stereo not given)	inactive	
CCOC(=O)c1cc(=O)c2c(OCC(COc3cccc4oc(C(=O)OCC)cc(=O)c34)OC(=O)[C@@H](N)CCCCN)cccc2o1	inactive	
CC(=O)N(CC(O)CN(C(C)=O)c1c(I)c(C(=O)NCC(O)CO)c(I)c(C(=O)NCC(O)CO)c1I)c1c(I)c(C(=O)NCC(O)CO)c(I)c(C(=O)NCC(O)CO)c1I (stereo not given)	inactive	
Nc1ccc2ccccc2c1S(=O)(=O)O	inactive	

Compound	outcome	activation
CCCNC(C)(C)COC(=O)c1ccccc1	inactive	
Cc1ccc([N+](=O)[O-])c(N)c1	inactive	
CN1CCN(N)CC1	inactive	
Cc1c(C(=O)NCCO)[n+](=O)c2ccccc2n1[O-]	inactive	
CCC(=O)O[C@]1(C(=O)SCF)[C@H](C)C[C@H]2[C@@H]3C[C@H](F)C4=CC(=O)C=C[C@]4(C)[C@@]3(F)[C@@H](O)C[C@@]21C	inactive	
CC1CN(c2ccccc2)NC1=O (stereo not given)	inactive	
CC(C)C(=O)OCC(C)(C)C(O)C(C)C (stereo not given)	inactive	
CC(C)=CCCC(C)CCOC=O (stereo not given)	inactive	
Cc1nc(N)nc(N)c1-c1ccc(Cl)c(Cl)c1	inactive	
CN1[C@@H]2CC[C@H]1CC(OC(=O)c1c[nH]c3ccccc13)C2 (stereo not given in full)	inactive	
O=C(O)CN(CCN(CC(=O)O)CC(=O)O)CCN(CC(=O)O)CC(=O)O		3.97% [at 15.8 µM]
CC(=O)OC1C2(C)CCC(C2)C1(C)C (stereo not given)	inactive	
O=C(O)[C@@H](O)[C@H](O)[C@H](O)[C@@H](O)C(=O)O	inactive	
CC(=O)N[C@@H](CC(C)C)C(=O)O	inactive	
C1CCOC1	inactive	
CC(C)CCCCCCc1ccc(OCCOCCO)cc1	inactive	
CCCCc1ccc2nc(NC(=O)OC)[nH]c2c1	inactive	
Cc1cc2nc(N)sc2cc1C	inactive	
CC(C)Nc1nc(N)nc(Cl)n1	inactive	
CCCCCCCOC(=O)CCC	inactive	
